The results in this text go back to PubChem BioAssay.

Inconclusive results are not listed. The source made the active and inactive calls. Unless noted, the rule behind the calls is not given here.

The nature of assay [1]: rapamycin-like changes in RPL19A-GFP expression – cell-based, S. cerevisiae, multiplex flow cytometry, primary screen (AID 1862; in the data active = percent of DMSO control GFP below about 86%;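 note: lower values mimic rapamycin by blocking the RPL19A rise seen in DMSO cells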). Particulars: S. cerevisiae RPL19A-GFP strain, flow cytometry fluorescence, 3 h; at 10 µM; stronger effect = lower value.
The nature of assay [2]: TOR pathway GLN3 branch reporter MEP2-GFP changes – S. cerevisiae, multiplex flow cytometry, primary screen (AID 1867;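 active = GFP response, as percent of the DMSO control, above the screen-wide mean plus 3 SD, about 139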;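 note: median GFP channel fluorescence of barcode-gated MEP2-GFP cells measured by flow cytometry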). To be noted: S. cerevisiae MEP2-GFP strain, 3 h, at 10 µM, stronger effect = higher value. On the technique in general: In flow cytometry, cells or beads pass a laser one at a time.
Assay [3] in a line: TOR pathway RTG branch CIT2 reporter changes – S. cerevisiae, GFP fusion, multiplex flow cytometry, primary screen (AID 1870;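 active = percent response above a set limit, the screen-wide mean plus 3 SD, cut at about 130% in these data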;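 note: barcoded CIT2-GFP strain pooled with four other GFP strains with rapamycin as positive control; median GFP fluorescence per well over plate mean of DMSO wells so 100% = DMSO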). Particulars: S. cerevisiae CIT2-GFP expression, 3 h, at 10 µM, stronger effect = higher value.
Assay [4] is described as follows: TOR pathway LAP4-GFP level changes – S. cerevisiae, multiplex flow cytometry, primary screen (AID 1873;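 active = GFP signal, as percent of the solvent control, above the screen mean plus 3 SD, about 149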). To be noted: S. cerevisiae LAP4-GFP expression, 3 h, at 10 µM, stronger effect = higher value.
A short description of assay [5]: yeast AGP1-GFP level changes, GLN3 branch – cell-based, multiplex flow cytometry, S. cerevisiae, primary screen (AID 1887;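 active = GFP signal above the screen-wide mean plus 3 SD, that is over about 124.5% of the solvent control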;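 note: AGP1-GFP fusion strain of S. cerevisiae within a five-strain barcoded multiplex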). To be noted: 3 h, at 10 µM, stronger effect = higher value.
Assay [6] is described as follows: reduced mouse 2C T cell binding to pMHC/ICAM-1 vesicles – MLPCN validation set, flow cytometry, LFA-1/ICAM-1 modulator project, pilot screen (AID 2523;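 active = response below a set limit, under 55% cells CD8-positive and vesicle-bound, and CD8 cells' 90th-percentile brightness under 279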;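 for vesicle binding response: mean PE anti-B7-1 fluorescence of CD8+ cells relative to row control; 100% = QL9-loaded vesicles with DMSO vehicle in the same plate row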). To be noted: 2C mouse CD8+ T cells, at 7 µM, stronger effect = lower value; double positive events: measured here: CD8+/vesicle+ event percentage.
In assay [7] the target is Integrin beta-1 (Homo sapiens) + Integrin alpha-4 (Homo sapiens) (UniProt P13612+P05556). Kind of assay: alpha4beta1 integrin LIBS antibody binding reduction – U937 cells, HUTS-21 mAb, flow cytometry, validation set, VLA-4 allosteric modulator project, pilot screen (AID 2674;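 active = inhibition above 50%, about 3 SD of the validation set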;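 note: antibody binding induced by the VLA-4 ligand LDV present at three times its Kd; 0% = LDV ligand with antibody and no compound and 100% = antibody without LDV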). To be noted: HUTS-21 LIBS mAb binding, at 6.7 µM, stronger effect = higher value.
Chain of Integrin beta-1 (Homo sapiens) + Integrin alpha-4 (Homo sapiens) (P05556 whole entry, looked up): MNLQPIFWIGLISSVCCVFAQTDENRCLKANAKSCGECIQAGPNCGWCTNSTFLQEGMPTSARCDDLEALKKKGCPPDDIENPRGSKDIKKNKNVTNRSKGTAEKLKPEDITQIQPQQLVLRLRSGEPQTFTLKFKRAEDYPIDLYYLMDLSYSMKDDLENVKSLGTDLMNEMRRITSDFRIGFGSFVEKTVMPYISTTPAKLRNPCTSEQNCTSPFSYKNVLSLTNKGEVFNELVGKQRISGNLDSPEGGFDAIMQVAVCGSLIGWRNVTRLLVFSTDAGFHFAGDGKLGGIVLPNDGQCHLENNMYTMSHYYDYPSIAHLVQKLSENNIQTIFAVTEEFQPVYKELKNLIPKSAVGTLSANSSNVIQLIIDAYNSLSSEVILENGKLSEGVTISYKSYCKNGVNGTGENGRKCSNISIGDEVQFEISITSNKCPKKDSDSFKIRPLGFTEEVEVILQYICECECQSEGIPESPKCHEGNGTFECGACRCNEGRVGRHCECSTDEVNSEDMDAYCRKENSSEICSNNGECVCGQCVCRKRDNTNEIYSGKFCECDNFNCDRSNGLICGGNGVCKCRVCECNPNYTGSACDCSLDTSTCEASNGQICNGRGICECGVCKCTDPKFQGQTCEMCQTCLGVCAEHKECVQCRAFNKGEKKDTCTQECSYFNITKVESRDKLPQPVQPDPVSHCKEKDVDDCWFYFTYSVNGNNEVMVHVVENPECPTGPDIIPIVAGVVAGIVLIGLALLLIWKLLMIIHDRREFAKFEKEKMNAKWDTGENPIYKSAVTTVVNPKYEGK
Chain of Integrin beta-1 (Homo sapiens) + Integrin alpha-4 (Homo sapiens) (P13612 whole entry, looked up): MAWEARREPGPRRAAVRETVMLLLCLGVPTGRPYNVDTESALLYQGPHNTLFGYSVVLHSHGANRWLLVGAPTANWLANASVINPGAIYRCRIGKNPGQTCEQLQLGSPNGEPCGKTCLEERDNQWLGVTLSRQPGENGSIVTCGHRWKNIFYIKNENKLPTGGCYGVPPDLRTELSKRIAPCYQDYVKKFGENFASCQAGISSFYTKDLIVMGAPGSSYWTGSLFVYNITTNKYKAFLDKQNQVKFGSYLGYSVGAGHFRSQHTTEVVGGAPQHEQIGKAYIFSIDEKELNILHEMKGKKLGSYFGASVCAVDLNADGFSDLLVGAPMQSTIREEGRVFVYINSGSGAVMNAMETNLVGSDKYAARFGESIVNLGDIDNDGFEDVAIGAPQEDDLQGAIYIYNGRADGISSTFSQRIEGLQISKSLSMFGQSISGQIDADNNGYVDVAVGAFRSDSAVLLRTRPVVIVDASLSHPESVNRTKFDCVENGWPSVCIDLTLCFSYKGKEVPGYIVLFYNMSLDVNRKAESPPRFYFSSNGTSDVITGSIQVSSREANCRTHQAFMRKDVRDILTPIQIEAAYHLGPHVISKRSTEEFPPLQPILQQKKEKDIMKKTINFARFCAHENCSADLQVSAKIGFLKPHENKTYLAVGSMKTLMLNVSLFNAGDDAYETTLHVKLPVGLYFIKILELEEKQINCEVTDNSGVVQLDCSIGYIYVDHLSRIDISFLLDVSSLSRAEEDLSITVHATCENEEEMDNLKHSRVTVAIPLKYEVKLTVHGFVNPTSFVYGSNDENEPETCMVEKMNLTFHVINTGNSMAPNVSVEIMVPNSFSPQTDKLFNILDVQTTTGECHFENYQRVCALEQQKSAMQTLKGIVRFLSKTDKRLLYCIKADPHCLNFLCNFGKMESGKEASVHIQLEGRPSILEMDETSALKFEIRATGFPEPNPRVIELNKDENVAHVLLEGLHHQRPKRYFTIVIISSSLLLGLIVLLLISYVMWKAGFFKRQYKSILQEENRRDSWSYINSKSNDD
The nature of assay [8]: calorie-restriction mimetic ROS inhibitors, yeast – validation compound set, pilot screen (AID 2706;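 active = superoxide response below 65% of plate, a cut near 3 SD across the whole screen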;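 note: yeast exposed to compound for one week at 30 degrees C before staining; 100% = mean of all compound wells on the same plate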). To be noted: S. cerevisiae aging, superoxide DHE fluorescence; at 10 µM; stronger effect = lower value.
The target in assay [9] is Beta-adrenergic receptor kinase 1 (Homo sapiens) (UniProt P25098). Briefly: GRK2 binders displacing RNA aptamer, biochemical, validation, human GRK2, bead flow cytometry (AID 488806;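 active = aptamer binding inhibition above 30%, about 3 SD of noise from non-fluorescent compounds; inactive = inhibition at or below 30%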). To be noted: bead-bound GRK2, FAM-aptamer displacement, at 10 µM, stronger effect = higher value.
For assay [10], the target named is Beta-2 adrenergic receptor (Homo sapiens) (UniProt P07550). Briefly: agonist-induced loss of surface beta2AR – cell-based, FAP fluorogen, flow cytometry, validation set, pilot screen (AID 504459;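 active = percent response above 42, roughly 3 SD of non-fluorescent test compounds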;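 note: agonist-driven loss of surface beta2AR via internalization measured by FAP dye flow cytometry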). Particulars: Am2.2-beta2AR cells, at 10 µM, stronger effect = higher value.
Chain of Beta-2 adrenergic receptor (Homo sapiens) (P07550 whole entry, looked up): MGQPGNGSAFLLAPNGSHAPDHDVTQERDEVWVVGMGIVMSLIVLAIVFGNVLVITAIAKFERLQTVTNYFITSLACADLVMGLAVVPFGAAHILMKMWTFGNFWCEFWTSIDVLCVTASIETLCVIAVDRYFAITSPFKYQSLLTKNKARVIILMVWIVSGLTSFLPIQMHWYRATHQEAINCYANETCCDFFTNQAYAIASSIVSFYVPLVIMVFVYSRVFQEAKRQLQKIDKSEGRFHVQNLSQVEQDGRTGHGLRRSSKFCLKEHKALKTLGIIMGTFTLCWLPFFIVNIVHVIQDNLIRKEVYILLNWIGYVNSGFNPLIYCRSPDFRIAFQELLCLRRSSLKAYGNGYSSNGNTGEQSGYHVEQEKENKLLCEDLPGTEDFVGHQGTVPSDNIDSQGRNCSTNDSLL
Assay [11] concerns the target AP-2 complex subunit beta (Homo sapiens) (UniProt P63010). Briefly: beta-arrestin/AP2 interaction blockers – biochemical, validation set, GST-AP2 beads, flow cytometry, pilot screen (AID 504541;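 active = inhibition above 54%, about 3 SD of non-fluorescent compounds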;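 note: AP2 carries R879A mutation and is captured from E. coli lysate; bead-bound FITC arrestin peptide fluorescence measuring arrestin peptide binding to AP2; 0% = DMSO wells and 100% = excess unlabeled arrestin peptide control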). To be noted: FITC arrestin peptide, at 10 µM, stronger effect = higher value.
The nature of assay [12]: cytosolic pH regulators acting via V-ATPase – S. cerevisiae, pHLuorin, HTS validation (AID 504600; in the data active = response above about 15%;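 note: plate controls were DMSO for no effect and reference compound for full effect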). To be noted: V-ATPase proton transport, at 10 µM, stronger effect = higher value.
For assay [13], the system named is anti-desmoglein-3 scFv antibody binding to human DSG3. Briefly: blockers of pathogenic pemphigus antibody–desmoglein-3 binding – biochemical, validation compound set, bead-based, flow cytometry, pilot screen (AID 588368;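 active = binding below the plate cutoff, the plate median minus 3 SD, with a reading above zero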;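 note: signal is the median channel fluorescence of bead-bound GFP antibody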). To be noted: Protein G beads, DSG3-Fc, scFv-GFP binding, at 10 µM, stronger effect = lower value.
The subject of assay [14] is Botulinum neurotoxin type F light chain protease (Clostridium botulinum). Briefly: Clostridium botulinum type F light chain protease inhibitors, microsphere substrate cleavage, validation (AID 588459). To be noted: multiplex microsphere protease substrate cleavage assay, flow cytometry; at 10 µM; stronger effect = higher value.
Assay [15] concerns the target Botulinum neurotoxin type A (Clostridium botulinum) (UniProt P0DPI0). Briefly: BoNT/A light chain protease inhibitors, biochemical, multiplex microsphere flow cytometry, validation set (AID 588460). Particulars: at 10 µM, stronger effect = higher value.
Assay [16] addresses Lethal factor (Bacillus anthracis) (UniProt P15917). Briefly: Bacillus anthracis lethal factor inhibition, microsphere flow cytometry protease assay, validation at 10 µM (AID 588461). To be noted: multiplex microsphere protease cleavage assay, stronger effect = higher value.
Assay [17] is described as follows: Nile Red efflux blockade in pump-expressing yeast – validation compound set, multiplex, phenotypic, pilot screen (AID 588506;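 active = efflux inhibition above 0.42, the validation set average plus 4 SD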;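 note: Nile Red retained in cells so higher fluorescence means more efflux inhibition; 0 = negative control wells and 1 = enniatin B 25 µM full block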). To be noted: S. cerevisiae pump-expressing triplex, Nile Red efflux flow cytometry; at 10 µM; stronger effect = higher value.
Assay [18] addresses ATP-binding cassette sub-family B member 6 (Homo sapiens) (UniProt Q9NP58). Kind of assay: blockers of ABCB6-driven porphyrin uptake – K562-ABCB6 cells, flow cytometry, validation set, pilot screen (AID 588550;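 active = inhibition above the screen-wide mean plus 3 SD, about 51%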;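 note: 0% = DMSO wells and 100% = benzethonium chloride 70 µM positive control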). Particulars: K562-ABCB6 porphyrin accumulation, 1 h, at 10 µM, stronger effect = higher value.
Assay [19] can be described thus: AML differentiation inducers, ER-HoxA9 marrow cells – cell-based, GFP/MAC1 double positive, flow cytometry, validation set, primary screen (AID 588685;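 active = differentiation response of at least 50%, scaled between solvent and reference control, from cells with both markers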;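 note: compound exposure lasts four days before antibody staining and flow analysis; 0% = DMSO wells and 100% = 5 µM fulvestrant positive control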). Particulars: stronger effect = higher value.

Chain of AP-2 complex subunit beta (Homo sapiens) (P63010 whole entry, looked up, one chain of several): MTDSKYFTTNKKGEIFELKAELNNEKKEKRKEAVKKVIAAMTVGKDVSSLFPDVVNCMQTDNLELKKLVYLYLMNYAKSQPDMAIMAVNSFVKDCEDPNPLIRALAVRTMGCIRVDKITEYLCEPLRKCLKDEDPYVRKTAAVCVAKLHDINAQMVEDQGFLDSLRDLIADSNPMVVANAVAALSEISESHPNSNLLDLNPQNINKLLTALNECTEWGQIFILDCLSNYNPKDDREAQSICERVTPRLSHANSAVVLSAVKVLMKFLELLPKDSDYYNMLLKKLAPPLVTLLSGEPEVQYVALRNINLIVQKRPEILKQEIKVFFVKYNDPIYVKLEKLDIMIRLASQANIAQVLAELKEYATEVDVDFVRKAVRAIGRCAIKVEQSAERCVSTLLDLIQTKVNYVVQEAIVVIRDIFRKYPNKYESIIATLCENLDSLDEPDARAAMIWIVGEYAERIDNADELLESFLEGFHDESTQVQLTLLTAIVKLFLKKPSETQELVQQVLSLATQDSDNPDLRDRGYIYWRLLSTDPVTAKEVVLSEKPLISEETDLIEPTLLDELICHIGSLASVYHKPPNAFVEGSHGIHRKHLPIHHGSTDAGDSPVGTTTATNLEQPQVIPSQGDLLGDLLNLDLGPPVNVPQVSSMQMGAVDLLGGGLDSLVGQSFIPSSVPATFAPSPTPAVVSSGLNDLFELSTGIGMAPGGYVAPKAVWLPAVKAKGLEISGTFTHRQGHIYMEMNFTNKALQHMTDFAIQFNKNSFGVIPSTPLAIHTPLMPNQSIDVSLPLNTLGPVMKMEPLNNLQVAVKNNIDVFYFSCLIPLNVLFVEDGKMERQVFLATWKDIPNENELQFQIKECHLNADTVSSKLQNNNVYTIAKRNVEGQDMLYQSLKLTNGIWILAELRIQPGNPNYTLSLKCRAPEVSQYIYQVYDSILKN
Chain of ATP-binding cassette sub-family B member 6 (Homo sapiens) (Q9NP58 whole entry, looked up): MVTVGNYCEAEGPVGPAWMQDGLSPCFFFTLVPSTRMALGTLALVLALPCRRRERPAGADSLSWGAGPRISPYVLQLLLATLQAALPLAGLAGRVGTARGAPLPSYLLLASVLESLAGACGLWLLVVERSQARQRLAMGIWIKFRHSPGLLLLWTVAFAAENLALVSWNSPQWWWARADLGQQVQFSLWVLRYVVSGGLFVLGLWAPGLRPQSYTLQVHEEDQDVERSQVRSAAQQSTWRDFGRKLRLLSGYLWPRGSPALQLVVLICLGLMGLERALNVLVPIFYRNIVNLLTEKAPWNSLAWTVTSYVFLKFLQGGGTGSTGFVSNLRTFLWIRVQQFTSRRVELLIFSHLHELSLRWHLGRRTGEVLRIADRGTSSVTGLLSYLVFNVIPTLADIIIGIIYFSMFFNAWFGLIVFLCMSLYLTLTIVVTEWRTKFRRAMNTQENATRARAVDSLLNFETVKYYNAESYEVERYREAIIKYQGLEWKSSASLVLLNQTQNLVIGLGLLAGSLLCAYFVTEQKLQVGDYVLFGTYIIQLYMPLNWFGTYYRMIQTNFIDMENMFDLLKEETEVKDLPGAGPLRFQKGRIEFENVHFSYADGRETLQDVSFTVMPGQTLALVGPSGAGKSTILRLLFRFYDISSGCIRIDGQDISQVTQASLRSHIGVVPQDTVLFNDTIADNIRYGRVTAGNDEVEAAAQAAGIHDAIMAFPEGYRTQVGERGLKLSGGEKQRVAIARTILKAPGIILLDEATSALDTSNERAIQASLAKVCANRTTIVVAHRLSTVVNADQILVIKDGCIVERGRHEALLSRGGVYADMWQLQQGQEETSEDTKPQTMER
Chain of Lethal factor (Bacillus anthracis) (P15917 whole entry, looked up): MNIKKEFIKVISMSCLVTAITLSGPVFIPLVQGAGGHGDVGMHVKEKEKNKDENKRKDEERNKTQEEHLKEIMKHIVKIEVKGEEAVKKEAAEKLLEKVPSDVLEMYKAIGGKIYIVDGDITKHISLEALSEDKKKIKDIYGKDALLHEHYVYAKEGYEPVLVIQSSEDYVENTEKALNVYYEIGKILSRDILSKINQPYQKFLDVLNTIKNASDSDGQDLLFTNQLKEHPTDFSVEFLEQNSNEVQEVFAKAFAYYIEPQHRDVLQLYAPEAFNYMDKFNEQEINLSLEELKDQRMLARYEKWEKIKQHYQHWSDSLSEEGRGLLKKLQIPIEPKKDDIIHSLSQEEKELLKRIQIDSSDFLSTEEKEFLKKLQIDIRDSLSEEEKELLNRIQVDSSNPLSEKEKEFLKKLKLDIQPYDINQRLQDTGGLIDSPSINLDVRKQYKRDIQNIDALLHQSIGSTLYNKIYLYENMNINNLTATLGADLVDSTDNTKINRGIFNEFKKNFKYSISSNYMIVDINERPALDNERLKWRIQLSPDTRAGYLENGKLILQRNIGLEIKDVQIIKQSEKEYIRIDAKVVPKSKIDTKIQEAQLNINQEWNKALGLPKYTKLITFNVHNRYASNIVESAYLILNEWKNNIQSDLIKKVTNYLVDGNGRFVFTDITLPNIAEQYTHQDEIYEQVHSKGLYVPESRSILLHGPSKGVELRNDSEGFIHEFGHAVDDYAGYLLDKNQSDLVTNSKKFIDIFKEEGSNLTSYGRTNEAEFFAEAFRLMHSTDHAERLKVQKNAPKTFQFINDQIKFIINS

For `COc1ccc(OC)c([C@@H](O)[C@H](C)NC(C)(C)C)c1`, the percent of DMSO control GFP in [1] is 100% (inactive). The GFP response vs DMSO in [2] was 102% (inactive); in assay [4], 91.5% (inactive). The percent response of DMSO control in assay [3] was 94.5% (inactive). Besides, the GFP response, % of DMSO in assay [5] was 88.8% (inactive). Moreover, the double positive events in [6] worked out at 62%. For the same molecule, in [6], the vesicle binding response is 157% (inactive). Also, the inhibition (as a rule, the drop in the measured response relative to a control, in per cent) was -6.45% (inactive) in [7]; -6.97% (inactive) in [11]; -0.4% (inactive) in assay [14]; -1.1% (inactive) in assay [15]; 1.4% (inactive) in assay [16]; 18% (inactive) in assay [18]. The superoxide response (% of plate) in assay [8] was 102% (inactive). The aptamer binding inhibition in [9] is 0% (inactive). Besides, the response is 14.8% (inactive) in assay [10] and 0.56% (inactive) in assay [12]. Moreover, the binding (% of control) in assay [13] was 106% (inactive). The efflux inhibition (fraction of control) in assay [17] is 0.28 (inactive). For the same molecule, the differentiation response in assay [19] was -6.03% (inactive).

As to `COP(=O)(OC)C(O)C(Cl)(Cl)Cl` (stereo not given), in [1], the percent of DMSO control GFP was 103% (inactive). Further, the GFP response vs DMSO in assay [2] was 98.3% (inactive); in [4], 99.9% (inactive). The percent response of DMSO control in assay [3] was 102% (inactive). Moreover, the GFP response, % of DMSO in assay [5] was 102% (inactive). In assay [6], this molecule had a double positive events of 62.8%. Besides, the vesicle binding response in [6] was 230% (inactive). Further, the inhibition in assay [7] was 9.92% (inactive); in assay [11], -9.07% (inactive); in assay [14], -1% (inactive); in assay [15], -0.6% (inactive); in [16], -2.9% (inactive); in [18] it was -2% (inactive). The superoxide response (% of plate) in [8] is 94.8% (inactive). For the same molecule, in [9], the aptamer binding inhibition was 3% (inactive). For the same molecule, the response is -7.88% (inactive) in assay [10] and 0.81% (inactive) in [12]. Moreover, the binding (% of control) in assay [13] is 97.9% (inactive). Also, the efflux inhibition (fraction of control) in [17] was -0.17 (inactive). Besides, in assay [19], the differentiation response is 12.9% (inactive).

In the case of `C[C@]12CCC(=O)C=C1CCC1C2CC[C@@]2(C)C1CC[C@@]2(O)CC#N` (stereo not given in full), the percent of DMSO control GFP in assay [1] is 99.8% (inactive). Also, the GFP response vs DMSO is 105% (inactive) in assay [2] and 90.7% (inactive) in [4]. For the same molecule, in assay [3], the percent response of DMSO control is 101% (inactive). In addition, the GFP response, % of DMSO in assay [5] was 98% (inactive). For the same molecule, in [6], the double positive events was found to be 71.1%. For the same molecule, in assay [6], the vesicle binding response is 961% (inactive). For the same molecule, the inhibition in assay [7] was 12% (inactive); in assay [11] it was -0.45% (inactive); in assay [14] it was 3.3% (inactive); in [15] it was -0.9% (inactive); in assay [16], -2.6% (inactive); in assay [18] it was 8% (inactive). Besides, the superoxide response (% of plate) in [8] was 95.6% (inactive). For the same molecule, the aptamer binding inhibition in assay [9] is 5% (inactive). Further, the response in [10] was -3.28% (inactive); in [12], -1.52% (inactive). The binding (% of control) in assay [13] was 97.9% (inactive). The efflux inhibition (fraction of control) in assay [17] is -0.07 (inactive). Moreover, the differentiation response in assay [19] was 11% (inactive).

As for `c1ccc2c(c1)Nc1ccccc1S2`, in assay [1], the percent of DMSO control GFP was 92.8% (inactive). The GFP response vs DMSO in [2] is 139% (inactive); in assay [4], 81.4% (inactive). Further, the percent response of DMSO control in assay [3] was 95.2% (inactive). In assay [5], the GFP response, % of DMSO is 84.7% (inactive). For the same molecule, the double positive events in assay [6] was found to be 61.9%. Also, the vesicle binding response in assay [6] was 121% (inactive). Besides, the inhibition in assay [7] was 12.3% (inactive); in [11], 9.01% (inactive); in assay [14] it was -1.5% (inactive); in [15] it was 0.5% (inactive); in assay [16] it was -2.6% (inactive); in assay [18], 9% (inactive). In addition, in [8], the superoxide response (% of plate) is 81.7% (inactive). Further, the aptamer binding inhibition in assay [9] was 2% (inactive). Besides, the response in assay [10] is 1.66% (inactive); in assay [12], -2.45% (inactive). For the same molecule, in assay [13], the binding (% of control) is 100% (inactive). Further, the efflux inhibition (fraction of control) in assay [17] is 0.27 (inactive). The differentiation response in assay [19] is 1.64% (inactive).
